Source: the supplement of paper PMC10849652
Of roughly 7,900 targets only a part is listed; those with a hit were picked by preference. About 0.6% of all pairs of compound and target were hits.

Key:
Assay in all cases: log2 fold change, soluble protein after heating vs DMSO (PISA); higher = thermal stabilisation; K562 cells, 10 uM, 30 min; active = over 0.2 and 3.5 SD of the protein, either way, in both replicates (recomputed)
[1] = compound: NC(=O)Nc1cc(-c2cccc(F)c2)sc1C(=O)N[C@H]1CCCNC1
In short: (§1)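 K562 cells at 2×10^6 cells/mL were given 10 μM compound for 30 min. Aliquots then went through 3 min of heating across 48°C-58°C, were pooled, and were extracted in PBS with 0.5% NP-40 at 4°C, and the supernatant after 21,000xg for 90 min was quantified by TMTpro 16plex LC-MS/MS with channel sums equalised. Thermal stability relative to control samples, from duplicates, is given as log2 fold change.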

[2] = compound: NCC(=O)Nc1ccc(-n2nc(C(F)(F)F)cc2-c2ccc3c(ccc4ccccc43)c2)cc1
In short: as §1

[3] = compound: Nc1ccccc1NC(=O)c1ccc(CNC(=O)OCc2cccnc2)cc1 [entinostat]
In short: as §1

[4] = compound: O=C(CCCCCCNC(=O)c1cnc(N(c2ccccc2)c2ccccc2Cl)nc1)NO [citarinostat]
In short: as §1

[5] = compound: c1cc(OCCN2CCCCC2)cc(-c2n[nH]c3ccc(-c4nnc[nH]4)cc23)c1
In short: as §1

[6] = compound: NC1(c2ccc(-c3nc4ccn5c(=O)[nH]nc5c4cc3-c3ccccc3)cc2)CCC1
In short: as §1

[7] = compound: O=C(CCCCCCC(=O)Nc1ccccc1)NO [vorinostat]
In short: as §1

[8] = compound: O=C(O)c1ccc2c(c1)nc(Nc1cccc(Cl)c1)c1ccncc12 [silmitasertib]
In short: as §1

[9] = compound: NC(=O)c1cnc(N[C@@H]2CCCC[C@@H]2N)nc1Nc1cccc(-n2nccn2)c1
In short: as §1

[10] = compound: O=C1NC(=O)C(c2cnc3ccccn23)=C1c1cn2c3c(cc(F)cc13)CN(C(=O)N1CCCCC1)CC2
In short: as §1

Measured: log2 fold change

TUBA4A (UniProt C9JJQ8)
inactive: [1] -0.035 | [2] 0.053 | [3] 0.093 | [4] 0.039 | [5] 0.206

TMEM8A (UniProt Q9HCN3)
inactive: [1] -0.059 | [6] -0.393 | [2] -0.048 | [3] -0.485 | [7] -0.077 | [4] -0.037 | [8] 0.053 | [5] -0.056

WARS1 (UniProt G3V227)
inactive: [9] 0.045 | [2] -0.115 | [10] -0.084

TUT4 (UniProt Q5TAX3)
Chain of UniProt Q5TAX3 (Q5TAX3 whole entry, looked up): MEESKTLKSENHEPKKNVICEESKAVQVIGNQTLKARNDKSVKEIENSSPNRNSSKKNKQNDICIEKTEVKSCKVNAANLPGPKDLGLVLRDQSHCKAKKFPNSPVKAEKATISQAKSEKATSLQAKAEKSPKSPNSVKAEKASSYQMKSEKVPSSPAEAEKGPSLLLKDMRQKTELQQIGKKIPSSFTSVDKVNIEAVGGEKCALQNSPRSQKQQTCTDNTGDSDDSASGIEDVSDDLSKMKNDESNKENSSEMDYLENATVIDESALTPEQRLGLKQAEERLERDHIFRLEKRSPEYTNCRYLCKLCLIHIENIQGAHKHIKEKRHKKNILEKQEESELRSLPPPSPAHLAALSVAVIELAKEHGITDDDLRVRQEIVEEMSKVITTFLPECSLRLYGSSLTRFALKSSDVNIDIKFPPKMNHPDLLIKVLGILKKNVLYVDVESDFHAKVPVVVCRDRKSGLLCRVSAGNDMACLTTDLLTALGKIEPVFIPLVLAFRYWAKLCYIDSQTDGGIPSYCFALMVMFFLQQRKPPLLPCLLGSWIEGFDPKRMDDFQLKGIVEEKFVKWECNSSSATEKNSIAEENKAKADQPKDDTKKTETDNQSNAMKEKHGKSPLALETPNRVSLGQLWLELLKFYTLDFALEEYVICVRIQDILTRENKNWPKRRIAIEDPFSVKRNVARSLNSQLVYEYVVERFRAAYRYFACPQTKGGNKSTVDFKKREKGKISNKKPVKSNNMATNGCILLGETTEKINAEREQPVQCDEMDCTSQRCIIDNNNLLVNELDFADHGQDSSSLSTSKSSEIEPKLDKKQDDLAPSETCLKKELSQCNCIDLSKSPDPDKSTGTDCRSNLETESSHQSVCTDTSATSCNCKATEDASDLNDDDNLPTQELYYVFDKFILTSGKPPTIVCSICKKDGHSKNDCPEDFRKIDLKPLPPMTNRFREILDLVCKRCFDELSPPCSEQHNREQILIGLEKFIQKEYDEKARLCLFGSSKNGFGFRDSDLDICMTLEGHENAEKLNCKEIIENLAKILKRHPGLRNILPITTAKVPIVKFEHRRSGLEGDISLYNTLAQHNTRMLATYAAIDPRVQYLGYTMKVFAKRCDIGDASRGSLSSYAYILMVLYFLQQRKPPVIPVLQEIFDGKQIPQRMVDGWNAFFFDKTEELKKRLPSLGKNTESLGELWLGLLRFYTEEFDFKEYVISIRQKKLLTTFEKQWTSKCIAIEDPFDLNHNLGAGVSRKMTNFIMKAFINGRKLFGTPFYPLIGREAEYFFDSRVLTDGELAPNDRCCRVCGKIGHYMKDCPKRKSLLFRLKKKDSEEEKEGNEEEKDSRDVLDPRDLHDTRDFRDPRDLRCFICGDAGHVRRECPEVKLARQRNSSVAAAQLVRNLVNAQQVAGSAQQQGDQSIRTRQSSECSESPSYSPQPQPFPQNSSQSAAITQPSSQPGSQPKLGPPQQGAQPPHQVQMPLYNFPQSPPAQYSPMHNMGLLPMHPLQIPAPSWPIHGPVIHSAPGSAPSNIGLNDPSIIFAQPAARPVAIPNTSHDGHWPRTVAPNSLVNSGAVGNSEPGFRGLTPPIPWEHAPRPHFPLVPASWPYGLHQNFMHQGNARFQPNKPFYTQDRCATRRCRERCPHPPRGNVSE
inactive: [1] 0.028 | [6] 0.07 | [2] -0.349 | [3] 0.004 | [7] -0.032 | [4] -0.161 | [8] 0.094 | [10] 0.322 | [5] -0.063

TXNRD1 isoform 7 (UniProt Q16881)
inactive: [1] -0.083 | [2] -0.214 | [3] 0.065 | [7] 0.21 | [4] -0.171 | [10] -0.227 | [5] 0.171

TRIM23 (UniProt P36406)
inactive: [1] -0.025 | [6] -0.02 | [2] -0.083 | [3] -0.01 | [7] 0.06 | [4] 0.015 | [8] -0.044 | [5] -0.026

UBXN8 (UniProt O00124)
inactive: [1] -0.139 | [9] -0.103 | [2] -0.344 | [3] 0.046 | [7] -0.055 | [4] 0.037 | [10] -0.05 | [5] -0.143

UTP20 (UniProt O75691)
inactive: [10] 0.009

XRCC1 (UniProt P18887)
Chain of UniProt P18887 (P18887 whole entry, looked up): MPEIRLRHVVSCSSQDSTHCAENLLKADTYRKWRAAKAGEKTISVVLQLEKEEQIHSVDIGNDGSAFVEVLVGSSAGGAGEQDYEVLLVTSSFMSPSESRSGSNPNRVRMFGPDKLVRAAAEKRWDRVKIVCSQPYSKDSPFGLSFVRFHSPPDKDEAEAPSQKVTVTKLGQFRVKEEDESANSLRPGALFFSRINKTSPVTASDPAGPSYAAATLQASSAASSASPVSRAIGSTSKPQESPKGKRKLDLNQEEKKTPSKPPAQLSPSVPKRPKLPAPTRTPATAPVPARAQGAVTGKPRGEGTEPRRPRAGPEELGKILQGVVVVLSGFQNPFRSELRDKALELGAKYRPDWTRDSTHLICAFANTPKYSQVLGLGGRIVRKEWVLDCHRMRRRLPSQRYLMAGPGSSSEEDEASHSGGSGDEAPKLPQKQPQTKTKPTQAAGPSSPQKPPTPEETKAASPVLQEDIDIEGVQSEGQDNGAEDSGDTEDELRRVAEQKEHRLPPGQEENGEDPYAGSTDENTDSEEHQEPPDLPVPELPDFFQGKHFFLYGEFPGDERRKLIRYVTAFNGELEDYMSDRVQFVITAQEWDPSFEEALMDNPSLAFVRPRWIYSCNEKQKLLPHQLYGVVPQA
inactive: [1] -0.011 | [9] -0.183 | [3] 0.064 | [7] 0.228 | [10] -0.211

TOM1L2 (UniProt Q6ZVM7)
inactive: [1] 0.089 | [9] -0.136 | [2] -0.098 | [3] 0.036 | [10] -0.043

WARS1 (UniProt G3V339)
inactive: [10] -0.387

TMEM128 (UniProt Q5BJH2)
inactive: [1] -0.059 | [9] -0.167 | [2] -0.092 | [3] -0.036 | [4] -0.131 | [10] -0.037 | [5] -0.07

TVP23C (UniProt Q96ET8)
inactive: [9] -0.021 | [6] -0.023 | [2] -0.003 | [7] 0.045 | [4] -0.297 | [8] 0.132 | [5] 0.081

WDR75 (UniProt Q8IWA0)
inactive: [9] -0.004 | [6] 0.173 | [2] -0.125 | [8] 0.086 | [10] 0.17

TSPAN13 (UniProt O95857)
inactive: [1] -0.091 | [6] -0.125 | [2] 0.03 | [3] -0.109 | [7] 0.002 | [8] 0 | [10] -0.166

TSC2 (UniProt P49815)
inactive: [1] -0.038 | [9] -0.074 | [6] 0.214 | [3] -0.061 | [7] 0.125 | [4] 0.273 | [8] 0.107 | [10] 0.105
active: [5] -0.594

UBE2J2 isoform 3 (UniProt Q8N2K1)
inactive: [1] -0.072 | [9] 0.028 | [2] 0.213 | [3] -0.067 | [7] 0.156 | [4] 0.1 | [10] -0.299 | [5] -0.039

WDR4 isoform 3 (UniProt P57081)
inactive: [1] -0.103 | [3] -0.02 | [7] -0.118 | [10] -0.135

UBXN10 (UniProt Q96LJ8)
active: [2] -0.426
inactive: [1] 0.062 | [6] 0.102 | [3] -0.069 | [7] 0.136 | [4] -0.121 | [8] -0.006 | [10] -0.031 | [5] 0.037

TRIM5 (UniProt Q9C035)
inactive: [1] -0.219 | [9] -0.085 | [2] -0.006 | [3] 0.137 | [10] 0.024

VWA3B isoform 6 (UniProt Q502W6)
Chain of UniProt Q502W6 (Q502W6 whole entry, looked up): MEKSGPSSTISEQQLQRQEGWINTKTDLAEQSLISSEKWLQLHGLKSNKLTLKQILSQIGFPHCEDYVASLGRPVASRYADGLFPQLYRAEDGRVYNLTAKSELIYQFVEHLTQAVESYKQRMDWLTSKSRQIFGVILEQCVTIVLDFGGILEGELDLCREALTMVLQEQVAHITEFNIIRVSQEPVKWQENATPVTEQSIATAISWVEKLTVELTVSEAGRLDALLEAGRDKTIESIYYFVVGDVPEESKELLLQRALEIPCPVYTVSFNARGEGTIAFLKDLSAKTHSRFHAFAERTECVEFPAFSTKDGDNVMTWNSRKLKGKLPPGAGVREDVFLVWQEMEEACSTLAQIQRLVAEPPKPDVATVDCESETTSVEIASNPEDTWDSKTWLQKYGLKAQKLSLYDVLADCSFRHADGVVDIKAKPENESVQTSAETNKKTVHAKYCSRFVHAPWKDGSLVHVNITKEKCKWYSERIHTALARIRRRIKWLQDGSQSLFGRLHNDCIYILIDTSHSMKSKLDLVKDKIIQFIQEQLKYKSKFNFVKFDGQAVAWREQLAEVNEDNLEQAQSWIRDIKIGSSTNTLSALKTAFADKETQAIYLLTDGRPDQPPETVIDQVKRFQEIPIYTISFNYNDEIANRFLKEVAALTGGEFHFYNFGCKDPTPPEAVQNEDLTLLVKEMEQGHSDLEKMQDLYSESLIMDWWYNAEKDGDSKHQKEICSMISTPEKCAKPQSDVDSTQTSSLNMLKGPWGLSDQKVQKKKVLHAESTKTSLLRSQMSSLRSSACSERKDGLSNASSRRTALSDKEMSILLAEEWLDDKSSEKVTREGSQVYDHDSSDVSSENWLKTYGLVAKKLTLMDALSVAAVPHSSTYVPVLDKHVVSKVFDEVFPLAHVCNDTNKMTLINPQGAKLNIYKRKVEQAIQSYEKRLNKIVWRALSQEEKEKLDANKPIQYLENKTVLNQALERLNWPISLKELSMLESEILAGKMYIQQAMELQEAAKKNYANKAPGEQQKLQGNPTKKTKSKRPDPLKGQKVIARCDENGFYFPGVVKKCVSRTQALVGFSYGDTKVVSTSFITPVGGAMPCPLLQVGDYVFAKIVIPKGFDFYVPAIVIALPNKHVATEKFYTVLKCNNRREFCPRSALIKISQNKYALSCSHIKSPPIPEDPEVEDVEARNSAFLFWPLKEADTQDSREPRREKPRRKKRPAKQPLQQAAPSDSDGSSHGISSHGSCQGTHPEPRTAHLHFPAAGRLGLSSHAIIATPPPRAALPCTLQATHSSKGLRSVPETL
inactive: [9] -0.271 | [6] -0.023 | [2] -0.059 | [7] 0.076 | [4] -0.128 | [8] 0.162 | [10] -0.009 | [5] -0.076

USP48 (UniProt Q86UV5)
Chain of UniProt Q86UV5 (Q86UV5 whole entry, looked up): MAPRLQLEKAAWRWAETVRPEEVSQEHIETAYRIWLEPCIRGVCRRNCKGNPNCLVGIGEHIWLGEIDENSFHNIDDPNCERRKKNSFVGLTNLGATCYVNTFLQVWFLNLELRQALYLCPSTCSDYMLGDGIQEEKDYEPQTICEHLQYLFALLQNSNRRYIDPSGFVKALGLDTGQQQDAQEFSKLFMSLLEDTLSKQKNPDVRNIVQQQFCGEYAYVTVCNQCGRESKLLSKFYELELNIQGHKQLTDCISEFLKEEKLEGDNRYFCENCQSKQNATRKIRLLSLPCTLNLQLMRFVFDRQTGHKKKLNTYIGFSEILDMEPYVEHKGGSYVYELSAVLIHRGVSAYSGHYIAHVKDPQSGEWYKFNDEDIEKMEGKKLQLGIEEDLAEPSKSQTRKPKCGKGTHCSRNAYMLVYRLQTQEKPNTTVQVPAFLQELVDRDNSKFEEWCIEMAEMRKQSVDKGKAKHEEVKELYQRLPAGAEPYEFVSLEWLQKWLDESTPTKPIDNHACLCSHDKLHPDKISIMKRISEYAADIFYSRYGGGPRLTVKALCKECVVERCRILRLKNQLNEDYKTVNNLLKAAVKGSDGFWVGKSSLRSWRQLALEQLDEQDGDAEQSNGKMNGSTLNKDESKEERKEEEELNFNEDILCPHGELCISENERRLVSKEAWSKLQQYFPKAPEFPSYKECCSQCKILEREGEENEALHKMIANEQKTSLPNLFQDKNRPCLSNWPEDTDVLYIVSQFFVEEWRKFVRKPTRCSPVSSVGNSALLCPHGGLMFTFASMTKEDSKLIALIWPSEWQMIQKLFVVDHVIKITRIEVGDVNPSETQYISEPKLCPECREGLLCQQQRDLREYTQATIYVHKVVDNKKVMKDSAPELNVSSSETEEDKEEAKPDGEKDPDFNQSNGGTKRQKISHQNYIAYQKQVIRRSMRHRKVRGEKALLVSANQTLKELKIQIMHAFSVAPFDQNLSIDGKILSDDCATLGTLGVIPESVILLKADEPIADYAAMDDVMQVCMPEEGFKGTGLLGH
inactive: [1] -0.077 | [6] -0.242 | [3] 0.164 | [4] -0.024 | [8] 0.185 | [5] 0.076

TMEM219 (UniProt Q86XT9)
active: [7] 0.389
inactive: [1] 0.079 | [9] 0.033 | [2] 0.036 | [3] 0.052 | [10] -0.025

TRPT1 isoform 4 (UniProt Q86TN4)
inactive: [1] 0.037 | [9] 0.235 | [6] 0 | [3] 0.123 | [4] 0.029 | [8] 0.059 | [5] -0.025

UBAP2L (UniProt F8W726)
inactive: [6] 0.083 | [7] -0.033 | [4] 0.095 | [8] 0.004 | [5] -0.066

TOM1 (UniProt O60784)
inactive: [1] 0.044 | [6] -0.176 | [3] 0.062 | [7] 0.048 | [8] 0.017 | [10] -0.077

XAB2 (UniProt Q9HCS7)
inactive: [6] 0.011 | [8] 0.038 | [10] 0.298

TMEM268 isoform 3 (UniProt Q5VZI3)
inactive: [1] 0.12 | [9] 0.057 | [6] -0.141 | [3] 0.059 | [7] 0.162 | [4] 0.084 | [8] -0.114 | [10] 0.174 | [5] -0.117

VDAC1 (UniProt C9JI87)
inactive: [1] -0.145 | [9] -0.166 | [6] -0.065 | [3] -0.158 | [4] -0.153 | [8] 0.024 | [10] -0.09 | [5] 0.044

WDR46, A0A0G2JJL1
inactive: [1] 0.222 | [6] 0.515 | [2] 0.146 | [3] -0.113 | [4] -0.163 | [8] 0.247 | [10] 0.284 | [5] 0.013

U2AF1L5 (UniProt P0DN76)
inactive: [9] 0.047 | [6] 0.07 | [2] -0.295 | [4] -0.28 | [8] -0.024 | [5] -0.146

TMEM104 (UniProt Q8NE00)
Chain of UniProt Q8NE00 (Q8NE00 whole entry, looked up): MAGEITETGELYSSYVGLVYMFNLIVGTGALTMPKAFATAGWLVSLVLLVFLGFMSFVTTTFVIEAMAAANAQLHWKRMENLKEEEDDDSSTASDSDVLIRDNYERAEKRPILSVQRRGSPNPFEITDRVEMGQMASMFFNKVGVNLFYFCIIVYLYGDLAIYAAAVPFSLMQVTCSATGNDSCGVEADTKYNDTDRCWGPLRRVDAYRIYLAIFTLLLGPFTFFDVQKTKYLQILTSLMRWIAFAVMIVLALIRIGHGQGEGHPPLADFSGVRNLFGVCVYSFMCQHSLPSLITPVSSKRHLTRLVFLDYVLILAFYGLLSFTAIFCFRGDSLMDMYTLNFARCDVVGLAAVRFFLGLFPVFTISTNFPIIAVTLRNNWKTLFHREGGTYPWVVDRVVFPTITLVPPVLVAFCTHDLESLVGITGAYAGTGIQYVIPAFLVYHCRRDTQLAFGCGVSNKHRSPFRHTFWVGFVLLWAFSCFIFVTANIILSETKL
inactive: [9] 0.08 | [6] 0.232 | [7] 0.068 | [4] -0.063 | [8] 0.097 | [10] 0.143 | [5] -0.051

TRIQK (UniProt Q629K1)
inactive: [1] 0.013 | [6] -0.044 | [3] -0.083 | [8] 0 | [10] -0.235

WARS1 (UniProt G3V5U1)
inactive: [1] -0.609 | [6] -0.142 | [3] -0.218 | [4] -0.608 | [8] 0.297 | [10] -0.761 | [5] -0.083

WARS1 (UniProt G3V3P2)
inactive: [1] -0.196 | [3] -0.074

TTC26
inactive: [2] 0.006

UBE3B (UniProt Q7Z3V4)
inactive: [1] 0.034 | [9] -0.043 | [3] -0.046 | [10] -0.037
